Compound activity (PubChem)
Tau fil binding: binds recombinant human tau filaments; P10636; recombinant tau filaments, thioflavin S fluorescence, 15 h; filaments grown with octadecylsulfate alongside compound; Potency, µM (titrated, usually from 57.1 µM); hit rate 2% among 71,000;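 note: actives lower thioflavin S fluorescence by blocking filaments or displacing dye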
Target sequence (P10636 whole entry, looked up): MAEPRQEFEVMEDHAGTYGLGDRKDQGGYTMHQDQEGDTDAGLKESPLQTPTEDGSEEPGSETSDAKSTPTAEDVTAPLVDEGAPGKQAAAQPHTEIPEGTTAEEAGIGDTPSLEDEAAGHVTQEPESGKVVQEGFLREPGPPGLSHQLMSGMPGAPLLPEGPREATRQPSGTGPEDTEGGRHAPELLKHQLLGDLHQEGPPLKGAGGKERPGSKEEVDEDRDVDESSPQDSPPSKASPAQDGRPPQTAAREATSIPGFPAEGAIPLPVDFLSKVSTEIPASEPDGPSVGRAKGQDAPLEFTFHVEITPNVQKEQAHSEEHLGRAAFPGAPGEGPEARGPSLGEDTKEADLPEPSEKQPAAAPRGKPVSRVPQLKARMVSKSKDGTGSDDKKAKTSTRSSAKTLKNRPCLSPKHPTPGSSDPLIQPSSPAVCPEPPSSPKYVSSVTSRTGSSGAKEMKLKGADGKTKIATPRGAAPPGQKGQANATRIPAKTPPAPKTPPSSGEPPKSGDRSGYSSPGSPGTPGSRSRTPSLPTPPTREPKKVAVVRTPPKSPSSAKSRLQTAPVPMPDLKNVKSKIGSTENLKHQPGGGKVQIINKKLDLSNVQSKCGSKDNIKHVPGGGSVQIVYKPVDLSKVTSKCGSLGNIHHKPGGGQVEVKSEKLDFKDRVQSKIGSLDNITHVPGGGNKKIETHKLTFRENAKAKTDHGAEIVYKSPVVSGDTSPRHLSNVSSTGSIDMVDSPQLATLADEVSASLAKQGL
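ThS-based fibril read: tau 1 uM final, inducer ODS 30 uM final, 37 C for 15 h, ex 450/em 510 nm.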
TSHR agonist: activates the human thyroid stimulating hormone receptor; AID 926; Potency, µM (highest dose often 57.1 µM), actives largely listed as activators; P16473; HEK293-CNG-TSHR cells (CNG channel as cAMP sensor), membrane potential dye, cAMP; hit rate 0.48% among 73,000; active = well fitted activation curve with a large enough effect in the main read-out, with a control signal flat, not every such curve was filed as active; inconclusive = small, poorly fitted or top-dose-only effect, or a change in a side signal; inactive = no such curve, though single readings can be large or run the other way; reference of the percent scale not stated here;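 note: the control signal comes from parental cells without the receptor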
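HEK 293 cells stably expressing TSHR and a modified CNG channel, with CNG-only parental cells as counterscreen, were preloaded 60 min at room temperature with membrane potential dye containing 100 uM RO 20-1724. Compound exposure was 30 min, and depolarization was read as fluorescence at 590 nm.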
FLuc inh: firefly luciferase inhibition | purified firefly luciferase, luminescence, 8 min | Potency, µM (top dose mostly 57.1 µM), usual class: inhibitors | hit rate 2.2% among 72,000 | AID 411; note: nearly all actives have a fitted effect of over 40% in size
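Compounds were tested as concentration series (qHTS) against purified P. pyralis luciferase with luciferin and 10 uM ATP in 50 mM imidazole pH 7.2, 50 mM KCl, 7 mM MgCl2, 0.01% Tween 20, 0.05% BSA. Luminescence was read after 8 min at ambient temperature.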
PK Bst: modulators of Bacillus stearothermophilus pyruvate kinase | Potency, µM | AID 361 | hit rate 1.2% among 51,000 | purified pyruvate kinase, luminescence ATP production; ribose 5-phosphate activator present at AC10; in the data active = potency below about 11 µM; inconclusive = mostly about 12 µM to 25 µM;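 the screen sought inhibitors and activators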
ERK AVP block: inhibitors of vasopressin-stimulated ERK signaling pathway. HEK293-V1b, vasopressin-stimulated pERK AlphaScreen. Potency, µM (highest dose often 57.5 µM), most hits filed as inhibitors. hit rate 0.99% among 72,000; note: nearly all actives have a fitted effect of over 55% in size
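Phosphorylated ERK1/2 detected via AlphaScreen bead proximity in lysates of V1b-expressing HEK293 cells given 25 nM vasopressin for 5 min after 30 min compound exposure (37 °C). AC50 from Hill equation; basal DMSO 0%, vasopressin 100%.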
HEK293 cAMP ctrl: counter-screen for TSHR agonists: cAMP increase in parental HEK293 | parental HEK293 CNG cAMP sensor, membrane potential fluorescence | hit rate 2.5% among 73,000 | Potency, µM (series often up to 57.1 µM), actives largely listed as activators; note: nearly all actives have a fitted effect of over 55% in size
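Counterscreen for endogenous-receptor signalling: CNG-channel HEK 293 cells report cAMP rise by membrane depolarization. After 60 min dye equilibration with 100 uM RO 20-1724, compounds incubated 30 min before bottom-read fluorescence at 590 nm.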
Each line names hits and unclear results; the compound was inactive in the other large screens. In the library only some 7.2% were active in any assay of this set; here they are far more common. Unless noted, calls come from the whole dose curve; as a rule, active = well fitted curve in the direction sought with a large enough effect; inconclusive = small, poorly fitted or top-dose-only effect, or another doubt; inactive = no such curve, though single readings can be large; an effect the other way counts as inactive or inconclusive.

c1nc(N2CCC3(CC2)OCCO3)c2c3c(sc2n1)CCCC3	TSHR agonist inconclusive, ERK AVP block 32µM, HEK293 cAMP ctrl inconclusive (no result: PK Bst)
O=C(Cn1c(-c2ccccc2)noc1=O)Nc1ccc(N2CCCCCC2)cc1	Tau fil binding 13µM, TSHR agonist inconclusive
COCCn1c(=O)c(-c2ccc(OC)cc2)nc2cnc(Oc3ccccc3)nc21	TSHR agonist inconclusive, HEK293 cAMP ctrl inconclusive (no result: PK Bst)
COC(=O)Cn1ncc2c(C)n(Cc3ccccc3)c(C)c2c1=O	TSHR agonist inconclusive, FLuc inh 20µM, HEK293 cAMP ctrl inconclusive (no result: PK Bst)
Cc1ccc(S(=O)(=O)c2nc(-c3cccs3)oc2SCC(N)=O)cc1	PK Bst 9.09
O=C(c1ccccc1C(=O)N1CCN(c2ccc(F)cc2)CC1)N1CCN(c2ccc(F)cc2)CC1	ERK AVP block 40µM
CC(C)CCNC(=O)c1cnn2c(C(F)(F)F)cc(-c3ccco3)nc12	Tau fil binding 16µM
COc1ccc(-c2nc3cnc(N(C)C)nc3n(Cc3ccc(F)cc3)c2=O)cc1	none (no result: PK Bst)
C/C(=N/Nc1ccc2ccccc2n1)c1ccccc1O	FLuc inh 1.3µM (no result: PK Bst)
CC(C)(C)c1cc(C(c2cccnc2)N2CCN(CCO)CC2)cc(C(C)(C)C)c1O (stereo not given)	ERK AVP block inconclusive
O=C(CSc1nc2ccccc2c(=O)n1Cc1ccco1)NCc1ccco1	none
CCCN1C(=O)c2cc(C(=O)NCc3cccs3)ccc2C1O (stereo not given)	none (no result: PK Bst)
O=c1c2cccc3c2c(nn1CN1CCOCC1)-c1ccccc1-3	PK Bst 2.9
Cc1cc(C(=O)OCC(=O)NCc2ccco2)c(C)n1-c1ccc(F)cc1	TSHR agonist inconclusive, HEK293 cAMP ctrl 16µM
CCOC(=O)C1CCN(c2nc3ccccc3nc2C(C#N)C(=O)OC(C)C)CC1 (stereo not given)	none (no result: Tau fil binding, TSHR agonist, ERK AVP block, HEK293 cAMP ctrl)
Cc1ccc(C)c(/C(=N\N=C(N)N)C2CC2)c1	none (no result: PK Bst)
CCCS(=O)(=O)n1nc(-c2ccc(Br)cc2)cc1N	none (no result: PK Bst)
COCCn1c(CN2CCN(c3ccc(OC)cc3)CC2)nc2c1c(=O)n(C)c(=O)n2C	none
COc1ccc(C(=O)NC2CCN(S(=O)(=O)Cc3ccccc3)CC2)c(OC)c1	TSHR agonist inconclusive, HEK293 cAMP ctrl 10µM
CN(C)c1nc(N)nc(Nc2ccccc2C#N)n1	none (no result: PK Bst)
COc1cccc(Cn2c(=O)c(-c3ccc(F)c(F)c3)nc3cncnc32)c1	Tau fil binding 10µM (no result: PK Bst)
CC(C)C(N)C(=O)NC(Cc1c[nH]c2ccccc12)C(=O)O (stereo not given)	none (no result: Tau fil binding, TSHR agonist, FLuc inh, PK Bst, HEK293 cAMP ctrl)
NC(=S)c1ccc[n+]([C@@H]2O[C@@H](COP(=O)([O-])OP(=O)(O)OC[C@@H]3O[C@@H](n4cnc5c(N)ncnc54)[C@@H](OP(=O)(O)O)[C@H]3O)[C@@H](O)[C@H]2O)c1	TSHR agonist inconclusive, HEK293 cAMP ctrl inconclusive (no result: PK Bst)
CCOC(=O)C1=C(C)NC(=O)NC1C (stereo not given)	none
Cc1ccc(-c2cc3c(nn2)-c2ccccc2C3=O)cc1	Tau fil binding 1µM, FLuc inh 0.25µM, ERK AVP block inconclusive (no result: TSHR agonist, PK Bst)
O=C1c2ccccc2C(=O)c2c1ccc(C(=O)O)c2-c1ccc2ccccc2c1	Tau fil binding 3.2µM, TSHR agonist inconclusive, HEK293 cAMP ctrl inconclusive (no result: PK Bst)
COC(=O)c1ccc(NC(=O)Nc2ccc(F)cc2)cc1	FLuc inh 20µM, ERK AVP block inconclusive
Cc1ccc2nc3c(cc(C(=O)NCc4cccnc4)c(=N)n3C(C)C)c(=O)n2c1	none
NC[C@@H]1O[C@H](O[C@H]2[C@H](O)[C@@H](O[C@H]3[C@H](O)[C@H](N)C[C@H](N)[C@H]3O[C@@H]3O[C@H](CO)[C@@H](O)[C@H](O)[C@@H]3N)O[C@H]2CO)[C@@H](N)[C@H](O)[C@@H]1O	none (no result: TSHR agonist, PK Bst)
CCN(CC)C[C@@H](O)CN1CCCCc2nc(C)c(C)cc21	none (no result: Tau fil binding, PK Bst)
O=C(c1cccc(F)c1)N1CCC2(CCCN(C(c3ccccc3)c3ccccc3)C2)CC1	none (no result: PK Bst)
CCOC(=O)c1c(C)oc2c1c(C=NC1CCS(=O)(=O)C1)c(O)c1ccccc12 (stereo not given)	none
Cc1nnc(SCC(=O)N2CCc3ccccc32)s1	none
CN1/C(=C\P(=O)(N(C)C)N(C)C)C(C)(C)c2ccccc21	Tau fil binding 10µM, TSHR agonist inconclusive, HEK293 cAMP ctrl inconclusive
CN(C)S(=O)(=O)c1ccc(C(=O)Nc2ccc(OCC(=O)N3CCOCC3)cc2)cc1	FLuc inh 16µM (no result: PK Bst)
C=CCN1CCc2c(cc(O)c(O)c2Br)[C@H](c2ccccc2)C1	TSHR agonist inconclusive, HEK293 cAMP ctrl inconclusive (no result: PK Bst)
CN1CCN(C(=O)c2cc(-c3ccc(O)cc3)on2)CC1	none (no result: PK Bst)
Cc1nc2sc3c(c2c(=O)n1/N=C/c1ccco1)CCCC3	TSHR agonist inconclusive, HEK293 cAMP ctrl 25.1µM
Oc1ccc(C=Nc2ccc3ncccc3c2)c(O)c1	none (no result: Tau fil binding, TSHR agonist, ERK AVP block, HEK293 cAMP ctrl)
CCOC(=O)c1nnc2cc(-c3ccc(Br)cc3)nn2c1C	Tau fil binding 10µM (no result: PK Bst)
Cc1cccc(NS(=O)(=O)c2cc(C(=O)O)ccc2Cl)c1	none (no result: Tau fil binding, FLuc inh, PK Bst, ERK AVP block)
COC(=O)C(N)CS (stereo not given)	none (no result: Tau fil binding, TSHR agonist, FLuc inh, PK Bst, HEK293 cAMP ctrl)
Cn1c(C(=O)NCc2cccnc2)cc2sc(Cl)cc21	TSHR agonist inconclusive, HEK293 cAMP ctrl 25µM (no result: Tau fil binding, FLuc inh, PK Bst, ERK AVP block)
CCOC(=O)C1=C(C)NC(=O)NC1/C(C)=C/c1ccccc1 (stereo not given)	ERK AVP block 32µM (no result: PK Bst)
COc1ccc(OC)c2[nH]c(=O)c(CCNC(=O)C(C)C)cc12	TSHR agonist inconclusive, HEK293 cAMP ctrl inconclusive (no result: PK Bst, ERK AVP block)
CCOc1ccc2noc3c2c1C(=O)c1ccccc1-3	none (no result: PK Bst)
CCn1c(=N)c(C(=O)NC)cc2c(=O)n3cccc(C)c3nc21	none
NCCS(=O)O	TSHR agonist inconclusive, HEK293 cAMP ctrl inconclusive (no result: PK Bst)
Cc1ccc(-c2nc(CS(=O)(=O)CC(=O)N3CC(C)CC(C)C3)c(C)o2)cc1 (stereo not given)	TSHR agonist inconclusive, ERK AVP block inconclusive, HEK293 cAMP ctrl 32µM (no result: PK Bst)
Cc1noc(C)c1CN1C(=O)NC(Cc2ccccc2)(Cc2ccccc2)C1=O	TSHR agonist 25.1µM
Cc1c(C)n(C)c2ccc(C(=O)NCc3cccs3)cc12	ERK AVP block 12.6µM (no result: PK Bst)
CC(=O)Nc1cccc(NC(=O)C2CC3CCC2C3)c1 (stereo not given)	none (no result: PK Bst)
OCCN1CCN(C(c2cccs2)c2ccc3cccnc3c2O)CC1 (stereo not given)	Tau fil binding 6.3µM, ERK AVP block inconclusive
O=C(c1c(O)c2ccc(Cl)cc2[nH]c1=O)C1CC1	none (no result: PK Bst)
